According to PubChem BioAssay (NCATS):
Results filed as inconclusive are left out. Calls of active or inactive are those of the source. Unless noted, calls come from the whole dose curve; as a rule, active = well fitted curve in the direction sought with a large enough effect; inconclusive = small, poorly fitted or top-dose-only effect, or another doubt; inactive = no such curve, though single readings can be large; an effect the other way counts as inactive or inconclusive.

Legend:
[1] = Confirmation and Secondary Assay for Modulators of Hemoglobin Beta Chain Splicing at IVS2 654 locus (AID 910);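 note: HeLa cells stably carrying EGFP split by mutant beta-globin IVS2-654 intron; per-well total GFP intensity by laser scanning cytometry after 2-day treatment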
How it was run: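 Readout: per-well total peak green fluorescence (488 nm ex, 500–520 nm em) from objects 5–250 µm, reflecting correct splicing of an EGFP-654 reporter. Compounds were applied for 2 days at 37 °C to overnight-plated HeLa EGFP-654 cells; controls were DMSO and 500 nM IVS2-654 PNA.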

[2] = target: ATP-dependent 6-phosphofructokinase (Trypanosoma brucei brucei) (UniProt O15648); assay: qHTS Assay to Find Inhibitors of T. brucei phosphofructokinase: hit validation (AID 492961);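 note: luminescence reports ADP formed as PFK phosphorylates fructose-6-phosphate with ATP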
Chain of ATP-dependent 6-phosphofructokinase (Trypanosoma brucei brucei) (O15648 whole entry, looked up): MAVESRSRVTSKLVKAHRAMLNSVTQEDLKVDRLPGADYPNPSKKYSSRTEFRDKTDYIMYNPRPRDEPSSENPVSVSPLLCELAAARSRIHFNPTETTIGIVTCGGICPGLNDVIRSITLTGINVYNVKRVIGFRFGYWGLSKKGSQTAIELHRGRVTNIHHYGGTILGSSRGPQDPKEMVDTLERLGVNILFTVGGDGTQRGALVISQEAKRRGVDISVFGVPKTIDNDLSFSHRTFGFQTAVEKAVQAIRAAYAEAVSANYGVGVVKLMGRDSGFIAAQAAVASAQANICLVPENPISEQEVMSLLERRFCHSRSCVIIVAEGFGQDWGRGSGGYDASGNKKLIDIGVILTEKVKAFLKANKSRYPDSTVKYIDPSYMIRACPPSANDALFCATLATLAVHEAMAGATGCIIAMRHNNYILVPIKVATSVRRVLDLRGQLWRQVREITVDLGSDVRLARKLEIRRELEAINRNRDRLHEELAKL
How it was run: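 ADP-Glo luminescence read-out of ADP formed by 1.25 nM PFK from 0.1 mM ATP and 0.5 mM F6P (TEA pH 8.0, 45 min, RT). Compounds titrated; activity normalized to no-enzyme and full-enzyme controls.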

[3] = S16 Schwann cell PMP22 intronic element beta-lactamase assay (AID 624044; calls by dose curve; note: nearly all actives have a fitted effect of over 15% in size)
How it was run: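 Beta-lactamase reporter under a PMP22 intronic regulatory element in stable S16 rat Schwann cells; 24 h compound exposure. 460 nm blue signal normalized between DMSO (0%) and potassium clavulanate, with 535 nm FRET tracking viability; curves classed by r2 and response.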

[4] = system: ATS189; assay: qHTS profiling for inhibitors of Plasmodium falciparum proliferation (AID 504749); note: nearly all actives have a fitted effect of over 60% in size; details: P. falciparum in erythrocytes, SYBR Green DNA, 72 h; series mostly up to 12.8 µM
How it was run: (§1)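 SYBR Green fluorescence of parasite DNA, read after lysis and overnight dark incubation, measured growth over 72 h in erythrocyte culture at 0.3% parasitemia and 2.5% hematocrit. Data normalised to DMSO and 0.29 uM artemisinin, with plate-drift correction.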

[5] = system: ATS95; assay: as above; details: P. falciparum in erythrocytes, SYBR Green DNA, 72 h; series mostly up to 12.8 µM
How it was run: as §1

[6] = system: CP247; assay: as above; details: P. falciparum in erythrocytes, SYBR Green DNA, 72 h; series mostly up to 12.8 µM
How it was run: as §1

[7] = system: CP250; assay: as above; details: P. falciparum in erythrocytes, SYBR Green DNA, 72 h; series mostly up to 12.8 µM
How it was run: as §1

[8] = system: CP260; assay: as above; details: P. falciparum in erythrocytes, SYBR Green DNA, 72 h; series mostly up to 12.8 µM
How it was run: as §1

[9] = system: CP266; assay: as above; details: P. falciparum in erythrocytes, SYBR Green DNA, 72 h; series mostly up to 12.8 µM
How it was run: as §1

[10] = system: CP335; assay: as above; details: P. falciparum in erythrocytes, SYBR Green DNA, 72 h; series mostly up to 12.8 µM
How it was run: as §1

[11] = system: DIV17; assay: as above; details: P. falciparum in erythrocytes, SYBR Green DNA, 72 h; series mostly up to 12.8 µM
How it was run: as §1

[12] = system: Dd2; assay: as above; details: P. falciparum in erythrocytes, SYBR Green DNA, 72 h; series mostly up to 12.8 µM
How it was run: as §1

[13] = system: HB3; assay: as above; details: P. falciparum in erythrocytes, SYBR Green DNA, 72 h; series mostly up to 12.8 µM
How it was run: as §1

[14] = system: ICS; assay: as above; details: P. falciparum in erythrocytes, SYBR Green DNA, 72 h; series mostly up to 12.8 µM
How it was run: as §1

[15] = system: P93_24; assay: as above; details: P. falciparum in erythrocytes, SYBR Green DNA, 72 h; series mostly up to 12.8 µM
How it was run: as §1

[16] = system: P94_40; assay: as above; details: P. falciparum in erythrocytes, SYBR Green DNA, 72 h; series mostly up to 12.8 µM
How it was run: as §1

[17] = system: TAB113; assay: as above; details: P. falciparum in erythrocytes, SYBR Green DNA, 72 h; series mostly up to 12.8 µM
How it was run: as §1

[18] = system: TAB165; assay: as above; details: P. falciparum in erythrocytes, SYBR Green DNA, 72 h; series mostly up to 12.8 µM
How it was run: as §1

[19] = system: CP203; assay: as above; details: P. falciparum in erythrocytes, SYBR Green DNA, 72 h; series mostly up to 12.8 µM
How it was run: as §1

[20] = system: CP297; assay: as above; details: P. falciparum in erythrocytes, SYBR Green DNA, 72 h; series mostly up to 12.8 µM
How it was run: as §1

Measured: Potency

CNC1C(OC2C(O[C@@H]3C(O)C(O)[C@@H](N=C(N)N)C(O)C3N=C(N)N)OC(C)[C@@]2(O)CO)OC(CO)C(O)C1O (some centres undefined)
inactive: [1] | [2] | [3] | [4] | [5] | [6] | [7] | [8] | [9] | [10] | [11] | [12] | [13] | [14] | [15] | [16] | [17] | [18]

CC1(C)OC2CC(=O)OC[C@@]23C1CC(=O)[C@]1(C)C3CC[C@@]2(C)C(c3ccoc3)OC(=O)C3O[C@@]321 (some centres undefined)
inactive: [1] | [2] | [4] | [5] | [19] | [6] | [7] | [8] | [9] | [20] | [10] | [11] | [12] | [13] | [14] | [15] | [16] | [17] | [18]

CC(=O)N[C@@H]1C(O)OC(CO)C(O)C1O (some centres undefined)
inactive: [1] | [2] | [3] | [4] | [5] | [19] | [6] | [7] | [8] | [9] | [20] | [10] | [11] | [14] | [15] | [16] | [17] | [18]

CN(C)CCCOC1C(C(O)CO)OC2OC(C)(C)O[C@@H]21 (some centres undefined)
inactive: [1] | [2] | [3] | [4] | [5] | [19] | [6] | [7] | [9] | [20] | [10] | [11] | [12] | [13] | [14] | [15] | [16] | [17] | [18]

Cc1cc(O)c(C=O)c2c1C(=O)Oc1c(COC(=O)/C=C/C(=O)O)c(O)c(C(=O)O)c(C)c1O2
inactive: [1]

CC1C2CCC3C4CC=C5CC(N(C)C)CC[C@@]5(C)C4CC[C@@]32CN1C (some centres undefined)
inactive: [1] | [2] | [3] | [4] | [5] | [19] | [6] | [7] | [9] | [20] | [10] | [11] | [12] | [13] | [14] | [15] | [16] | [17] | [18]

CNC1CC(N)[C@H](O)[C@@H](O[C@@H]2OC(CO)C3OC4(OC(C(N)CO)C(O)C(O)C4O)O[C@@H]3[C@H]2O)C1O (some centres undefined)
inactive: [1] | [2] | [3] | [4] | [5] | [19] | [6] | [7] | [8] | [9] | [20] | [10] | [11] | [12] | [13] | [14] | [15] | [16] | [17] | [18]
